# Source: PubChem BioAssay AID743049 (Broad Institute, 2013)
# Potency and affinity values are given separately. Results filed as inconclusive are left out. Where a call stands in place of a potency, no number is given. Activity calls are given as the source filed them. The rule behind the calls is not given here.
# Experiment: cytotoxicity dependent on PAX8, dose response, cell-based, plate reader, dry powder (AID 743049)
row,Structure (SMILES),outcome
1,COc1ccccc1C#Cc1ccc([C@@H]2[C@@H](C#N)N(C(=O)C3CCCCC3)[C@H]2CO)cc1,inactive
2,Cc1ccccc1CNC(=O)C1CCCN(c2nnc(C)c3c(C)n(-c4ccccc4)nc23)C1 (configuration not stated),inactive
